Screens deposited in PubChem by National Center for Advancing Translational Sciences (NCATS).
An excerpt weighted towards active compounds, which were near 5.9% of everything screened.
ATXN viability: viability counter-screen for ATXN expression inhibitors. S2 cells (HEK-293 line with an ATXN2-luciferase reporter) viability, CellTiter-Fluor protease fluorescence, 24 h. Potency, µM (doses to about 56.7 µM), most hits filed as cytotoxic. 0.49% of 400,000 active; also: nearly all actives have a fitted effect of over 40% in size
HepG2 viability: kills HepG2 cells in TGF-b inhibitor counter-screen; AID 588856; 0.76% of 410,000 active; Potency, µM (series often up to 46.1 µM), for inactives: at the highest dose activity change, negative = cytotoxicity, hits mostly cytotoxic; HepG2 CAGA-GFP viability, ATP luminescence, 18 h
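CellTiter-Glo luminescence gave cytotoxicity after 18 hours at 37 degrees C. The cells were HepG2 CAGA-GFP in 1% FBS DMEM, stimulated with 500 pg/mL TGF-beta after compound addition. %Activity was normalised to no-cell wells (complete cell-killing) and DMSO (no toxicity), and curves were fitted and classified.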
KB-V1 cytotox: kills drug-selected multidrug resistant KB-V1 cells. 3.4% of 400,000 active. AID 1347076. Potency, µM (doses to about 46.1 µM), usual class: cytotoxic. KB-V1 MDR cells viability, CellTiter-Glo, 72 h; also: % is scaled to controls: 0 for no effect and ±100 for the full control effect; nearly all actives have a fitted effect of over 60% in size
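Following 72 h at 37 degrees C with compound, KB-V1 cell viability was read by CellTiter-Glo luminescence, medium being phenol-red-free DMEM plus 10% FBS; concentration-response parameters came from normalized, curve-fitted qHTS data.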
ATXN2 expr inh: reduces ATXN2 reporter expression in HEK-293 cells; Potency, µM (highest dose often 57 µM), without a hit: at the top dose activity change, negative = inhibition, actives largely listed as inhibitors; HEK-293 ATXN2-luciferase reporter, luminescence, 24 h; 0.72% of 360,000 active; AID 1745845; also: % is scaled to controls: 0 for no effect and ±100 for the full control effect; nearly all actives have a fitted effect of over 55% in size
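qHTS (up to 57 uM final) was run with 24 h compound exposure of reporter cells at 37 °C. Each well was multiplexed: SteadyGlo luminescence measured ATXN2-luciferase expression after a fluorogenic Gly-Phe-AFC viability readout (25 uM final).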
KB-3-1 cytotox: KB-3-1 parental cell cytotoxicity; Potency, µM (top dose mostly 46.1 µM), actives largely listed as cytotoxic; AID 1347075; 1.4% of 400,000 active; KB-3-1 viability, CellTiter-Glo ATP luminescence, 72 h; also: % is scaled to controls: 0 for no effect and ±100 for the full control effect; nearly all actives have a fitted effect of over 60% in size
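Parental KB-3-1 viability, qHTS format: 72 h compound exposure, 37 °C; CellTiter-Glo; media-only wells and DMSO plates as controls; concentration-effect fits on corrected data.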
TGFb SMAD3 inh: inhibitors of TGF-b signaling; HepG2 CAGA-GFP TGF-b/SMAD3 reporter, GFP fluorescence, 18 h; TGF-beta stimulated, 500 pg/mL final; Potency, µM (series often up to 46.1 µM), for inactives: at the highest dose activity, negative = inhibition, most hits filed as inhibitors; 1.2% of 410,000 active; also: % is scaled to controls: 0 for no effect and ±100 for the full control effect; nearly all actives have a fitted effect of over 65% in size
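Smad-responsive CAGA-GFP expression was quantified in HEPG2 cells exposed to compounds and 500 pg/mL final TGF-beta for 18 h at 37 degrees C; unstimulated wells defined full inhibition.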
An asterisk follows results filed as active. Calls follow the shape of the dose curve; as a rule, active = well fitted curve in the direction sought with a large enough effect; inconclusive = small, poorly fitted or top-dose-only effect, or another doubt; inactive = no such curve, though single readings can be large; an effect the other way counts as inactive or inconclusive. Potency is read from the fitted curve at half-maximal effect.

For O=C(c1ccc(Cn2c(=S)[nH]c3ccc(Br)cc3c2=O)cc1)N1CCN(C2CCCCC2)CC1 the results were ATXN viability inactive, HepG2 viability -18%, KB-V1 cytotox 18µM*, ATXN2 expr inh -20%, KB-3-1 cytotox inconclusive and TGFb SMAD3 inh -5%.
`Cc1ccc(S(=O)(=O)Nc2ccc(SC(F)F)cc2)c(C)c1` gave ATXN viability inconclusive, HepG2 viability -72%, KB-V1 cytotox 16µM*, ATXN2 expr inh -37%, KB-3-1 cytotox inactive and TGFb SMAD3 inh 13µM*.
For COc1ccc(NC(=O)c2ccco2)cc1NC(=O)c1ccc(OC(C)C)cc1 the results were ATXN viability inconclusive, HepG2 viability -13%, KB-V1 cytotox inactive, ATXN2 expr inh 9%, KB-3-1 cytotox inactive and TGFb SMAD3 inh 2%.
Cc1ccc(C(=O)Nc2ccccc2C(=O)NCc2ccccc2)cc1 was read as ATXN viability inconclusive, HepG2 viability -8%, KB-V1 cytotox 4.6µM*, ATXN2 expr inh 9%, KB-3-1 cytotox inactive and TGFb SMAD3 inh 0%.
Cc1nc(-c2ccc(F)cc2)c(CC(=O)N(C)CC(=O)Nc2ccccc2Cl)s1 was read as ATXN viability inactive, HepG2 viability -11%, KB-V1 cytotox 3.7µM*, ATXN2 expr inh -4%, KB-3-1 cytotox inactive and TGFb SMAD3 inh -22%.
COc1ccc2c(c1)sc1ncc(C(=O)NCc3ccccc3F)c(=O)n12 was read as HepG2 viability -3%, KB-V1 cytotox inactive, KB-3-1 cytotox inactive and TGFb SMAD3 inh -8%.
For COc1cccc(/C=N/NC(=O)c2ccc(=O)n(C)c2)c1O the results were HepG2 viability 4%, KB-V1 cytotox inactive, ATXN2 expr inh 15µM*, KB-3-1 cytotox inactive and TGFb SMAD3 inh -1%.
Screening CC(C)c1ccc(NC(=O)CN2C(=O)c3cccc4cccc2c34)cc1 returned HepG2 viability -1% and TGFb SMAD3 inh inconclusive.
Screening Cc1onc(-c2c(F)cccc2Cl)c1C(=O)OCC(=O)NC(N)=O returned ATXN viability inactive, HepG2 viability -6%, KB-V1 cytotox inconclusive, ATXN2 expr inh -14%, KB-3-1 cytotox inconclusive and TGFb SMAD3 inh 0%.
For COc1ccc(NC(=O)c2cc(Br)ccc2Cl)c(OC)c1 the results were ATXN viability inactive, HepG2 viability -13%, KB-V1 cytotox 16µM*, ATXN2 expr inh 0%, KB-3-1 cytotox inactive and TGFb SMAD3 inh -18%.
For COc1cc(/C=C/c2nc(-c3ccccc3O)n[nH]2)cc(OC)c1OC the results were ATXN viability inactive, HepG2 viability 11µM*, KB-V1 cytotox inconclusive, ATXN2 expr inh -9%, KB-3-1 cytotox inconclusive and TGFb SMAD3 inh inconclusive.
`C/C(=N/NS(=O)(=O)c1ccc(C)c(C)c1)c1c[nH]c2ccccc12` gave ATXN viability inactive, HepG2 viability -27%, KB-V1 cytotox inactive, ATXN2 expr inh 1%, KB-3-1 cytotox inactive and TGFb SMAD3 inh -22%.
Screening COc1ccc(CN2CCOc3ccc(C(O)c4cccnc4)cc3C2)c(F)c1 (centres undefined) returned ATXN viability inactive.
`O=S1(=O)NCC23CCC(CC21)O3` (centres undefined) gave HepG2 viability 1% and TGFb SMAD3 inh 1%.
Screening O=C(NCC1Cc2cccc(-c3cccnc3)c2O1)c1cc(-c2ccccc2)n[nH]1 (centres undefined) returned ATXN viability inactive.
